The list is not random: actives were taken first. Their share in the collection is about 2.6%.
AmpC nodet inh: inhibitors of E. coli AmpC beta-lactamase without detergent; P00811; AmpC nitrocefin hydrolysis, absorbance 480 nm, no detergent; Potency, µM (series often up to 28.7 µM), without a hit: at the highest dose activity change, negative = inhibition; 71,000 tested, 1.8% active; also: % of control where 0% means no effect
Target sequence (P00811 whole entry, looked up): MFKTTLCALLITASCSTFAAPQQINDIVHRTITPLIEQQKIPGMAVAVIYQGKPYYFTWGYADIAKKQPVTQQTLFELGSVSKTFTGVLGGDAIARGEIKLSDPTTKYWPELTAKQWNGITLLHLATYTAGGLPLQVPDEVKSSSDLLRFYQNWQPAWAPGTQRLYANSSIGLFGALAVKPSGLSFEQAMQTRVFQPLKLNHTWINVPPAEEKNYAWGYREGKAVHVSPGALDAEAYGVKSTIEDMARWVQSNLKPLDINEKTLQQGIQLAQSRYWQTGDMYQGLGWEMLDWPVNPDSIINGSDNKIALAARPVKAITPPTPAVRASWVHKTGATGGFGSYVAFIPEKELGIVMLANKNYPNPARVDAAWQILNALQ
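AmpC, 20 mM phosphate pH 7.0; 15 min cpd preinc, RT; start with nitrocefin (800 uM stock); A480 kinetic read, 20 s intervals, 4 min. No-enzyme wells = negative control.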
Anthrax LT inh: inhibitors of anthrax lethal toxin internalization | Cells, anthrax lethal toxin internalization, FRET ratio (460/530) | Potency, µM (top dose mostly 40 µM), for inactives: at the highest dose activity change, negative = inhibition, usual class: inhibitors | 70,000 tested, 0.67% active | AID 912; also: % is scaled to controls: 0 for no effect and ±100 for the full control effect; nearly all actives have a fitted effect of over 50% in size
AmpC inh det: inhibitors of E. coli AmpC beta-lactamase with detergent | purified AmpC, nitrocefin hydrolysis with detergent | Potency, µM (titrated, usually from 28.7 µM), without a hit: at the highest dose activity change, negative = inhibition | 71,000 tested, 0.09% active; active = well fitted curve in the direction sought with a large enough effect; inconclusive = small, poorly fitted or top-dose-only effect; also: % is scaled to controls: 0 for no effect and ±100 for the full control effect
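E. coli AmpC (5.3 nM) in 20 mM phosphate pH 7.0 with 0.01% Triton X-100, preincubated 15 min RT with compound; nitrocefin (2 uL of 800 uM stock) hydrolysis followed by 480 nm absorbance every 20 s over 4 min.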
Prx2 Sm inh: blocks S. mansoni peroxiredoxin 2 enzymatic activity. AID 448. S. mansoni Prx2 activity coupled to TGR/GSH (TGR is thioredoxin glutathione reductase), NADPH fluorescence loss, qHTS. Potency, µM. 65,000 tested, 0.07% active
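Enzyme mix: 100 uM NADPH, 25 nM TGR, 700 uM GSH, 50 nM Prx2 in 100 mM phosphate pH 7.4, 10 mM EDTA, 0.01% Tween-20. 15 min RT with compound; NADPH/GSH added, H2O2 starts reaction; NADPH fluorescence read 8 min.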
* = called active by the depositor; [ ] = dose if it differs, or a comment. Unless noted, calls follow the shape of the full dose curve. Potency is read from the fitted curve at half-maximal effect.

Results for O=C1c2ccccc2C(O)N1Cc1ccc2c(c1)OCO2 (stereo unspecified) ?
AmpC nodet inh: 4µM*[single pt active]; Anthrax LT inh: -5%; AmpC inh det: 13%; Prx2 Sm inh: >57

What do the screens show for `NNC(=O)[C@@H](O)[C@H](O)[C@H](O)CO`?
AmpC nodet inh: -2%[5.75 µM]; Anthrax LT inh: -4%[8 µM]; AmpC inh det: -1%[5.75 µM]; Prx2 Sm inh: >57

How did CCNc1ncc2nc(C)c(=O)n(-c3ccc(OC)cc3)c2n1 do in these assays?
AmpC nodet inh: 15%; Anthrax LT inh: -29%; AmpC inh det: -4%; Prx2 Sm inh: >57

How did O=C(CSc1nnc(-c2cccnc2)n1Cc1ccco1)N1c2ccccc2Sc2ccccc21 do in these assays?
AmpC nodet inh: 141%; Anthrax LT inh: 16µM*; AmpC inh det: 1%; Prx2 Sm inh: >57

Results for Cc1oc(-c2ccc(Cl)cc2)nc1CN1CCC(C(=O)NCCCN2CCCC2=O)CC1 ?
AmpC nodet inh: 93%; Anthrax LT inh: -5%; AmpC inh det: 12%; Prx2 Sm inh: >57

Results for COc1ccc(-n2c(=O)c(C)nc3cnc(N(C)C)nc32)cc1 ?
AmpC nodet inh: 20%; Anthrax LT inh: 10µM*; AmpC inh det: 0%; Prx2 Sm inh: >57

Results for CN(C)C(=O)N1CCC(C(=O)NCc2ccccc2Cl)CC1 ?
AmpC nodet inh: -14%; Anthrax LT inh: -7%; AmpC inh det: -3%; Prx2 Sm inh: >57

How did O=C(Nc1ccc(S(=O)(=O)N2CCc3ccccc32)cc1)c1ccco1 do in these assays?
AmpC nodet inh: -25%; Anthrax LT inh: -5%; AmpC inh det: 12%; Prx2 Sm inh: >57

What do the screens show for `Cn1c(=O)oc2cc(S(=O)(=O)N3CCCC(C(=O)NCc4ccc5c(c4)OCO5)C3)ccc21` (stereo unspecified)?
AmpC nodet inh: 4µM*[single pt active]; Anthrax LT inh: 24%; AmpC inh det: 11%; Prx2 Sm inh: >57

Results for Cc1nc(C)c(-c2csc(NCc3ccco3)n2)s1 ?
AmpC nodet inh: 8%; Anthrax LT inh: -2%; AmpC inh det: 1%; Prx2 Sm inh: >57

Results for CCC(C)SCc1nc2ccccc2[nH]1 (stereo unspecified) ?
AmpC nodet inh: -12%; Anthrax LT inh: 5%; AmpC inh det: -4%

Results for Cc1nc2ccc(S(=O)(=O)NC(C(=O)NCc3cccs3)C(C)C)cc2s1 (stereo unspecified) ?
AmpC nodet inh: 4µM*[single pt active]; Anthrax LT inh: -13%; AmpC inh det: 11%; Prx2 Sm inh: >57

Results for N#CC1=C2SCN(c3ccc(F)cc3)CN2C(=O)CC1c1cccc(F)c1 (stereo unspecified) ?
AmpC nodet inh: 4µM*[single pt active]; Anthrax LT inh: -17%; AmpC inh det: 9%; Prx2 Sm inh: >57

What do the screens show for `CCOC(=O)N1CCC(NC(=O)c2ccc(CS(=O)(=O)c3ccccc3C)o2)CC1`?
AmpC nodet inh: 4µM*[single pt active]; Anthrax LT inh: -3%; AmpC inh det: 11%; Prx2 Sm inh: >57

How did COc1ccc(C(=O)C(CN2CCOCC2)c2ccccc2)cc1F (stereo unspecified) do in these assays?
AmpC nodet inh: 76%; Anthrax LT inh: 16µM*; AmpC inh det: -2%; Prx2 Sm inh: >57

How did Cc1nccc2c1[nH]c1ccccc12 do in these assays?
AmpC nodet inh: 29%; Anthrax LT inh: inconclusive; AmpC inh det: -1%; Prx2 Sm inh: >57

Results for COc1ccc(OCc2nnc3n2N=C(c2ccc(OC)cc2)CS3)cc1 ?
AmpC nodet inh: 4µM*[single pt active]; Anthrax LT inh: -1%; AmpC inh det: 14%; Prx2 Sm inh: >57

Results for Cc1cc(C)c2c(=O)n(CC(=O)N3CCC(N4CCCCC4)CC3)sc2n1 ?
AmpC nodet inh: 19%; Anthrax LT inh: 3.2µM*; AmpC inh det: 8%; Prx2 Sm inh: >57

How did O=C(Nc1c2c(nn1-c1ccc(F)cc1)CSC2)c1ccc(S(=O)(=O)N2CCOCC2)cc1 do in these assays?
AmpC nodet inh: 24%; Anthrax LT inh: -6%; AmpC inh det: -1%; Prx2 Sm inh: >57

How did Cc1cc(C(=O)OCC(=O)Nc2cc(C)on2)c2ccccc2n1 do in these assays?
AmpC nodet inh: -3%; Anthrax LT inh: -12%; AmpC inh det: -2%; Prx2 Sm inh: >57

What do the screens show for `COc1ccc(S(=O)(=O)Cc2ccc(C(=O)N3CCc4ccccc4C3)o2)cc1`?
AmpC nodet inh: 3.2µM*[single pt active]; Anthrax LT inh: -14%; AmpC inh det: 6%; Prx2 Sm inh: >57

Results for CN(C)CC(C(=O)c1ccccc1)c1ccccc1 (stereo unspecified) ?
AmpC nodet inh: -19%; Anthrax LT inh: 10µM*; AmpC inh det: -3%; Prx2 Sm inh: >57

Results for COc1ccc2[nH]cc(CCNc3ccnc(-c4ccoc4)n3)c2c1 ?
AmpC nodet inh: -23%; Anthrax LT inh: inconclusive; AmpC inh det: 10%; Prx2 Sm inh: >57

What do the screens show for `CCCn1c(C)nc2c(N3CCCN(Cc4ccccc4)CC3)nc(C)nc21`?
AmpC nodet inh: 107%; Anthrax LT inh: -4%; AmpC inh det: 15%

How did O=c1c(-c2ccc(F)cc2)nc2cnc(N3CCOCC3)nc2n1C[C@H]1CCCO1 do in these assays?
AmpC nodet inh: 14%; Anthrax LT inh: inconclusive; AmpC inh det: 0%; Prx2 Sm inh: >57

Results for Cc1cc(C)cc(N(CC(=O)N2CCn3c2nc2ccccc23)S(=O)(=O)c2c(C)noc2C)c1 ?
AmpC nodet inh: 4µM*[single pt active]; Anthrax LT inh: inconclusive; AmpC inh det: 11%; Prx2 Sm inh: >57

Results for CCCNC(=O)OC[C@@H]1O[C@H](CCO/N=C2\c3cc(OC)ccc3O[C@H](c3cccc(OC)c3)[C@H]2O)C=C[C@@H]1Oc1ccc(OC)cc1 ?
Anthrax LT inh: -18%[8 µM]

Results for Cc1n[nH]c(C)c1S(=O)(=O)N(CC(=O)N1CCc2ccccc21)c1ccc(C(C)C)cc1 ?
AmpC nodet inh: 4µM*[single pt active]; Anthrax LT inh: 6%; AmpC inh det: 11%; Prx2 Sm inh: >57

How did O=C(Nc1ccccc1)c1ccc2nc(-c3ccco3)c(-c3ccco3)nc2c1 do in these assays?
AmpC nodet inh: -3%; Anthrax LT inh: inconclusive; AmpC inh det: -7%; Prx2 Sm inh: >57

Results for CCc1c2c(nc3ccc(OC)cc13)COC2 ?
AmpC nodet inh: 31%; Anthrax LT inh: -5%; AmpC inh det: -2%; Prx2 Sm inh: >11

What do the screens show for `O=C(c1ccc(-c2nnc(-c3ccccc3)o2)cc1)N1CCCCCC1`?
AmpC nodet inh: 78%; Anthrax LT inh: 5%; AmpC inh det: -1%; Prx2 Sm inh: >57

What do the screens show for `COc1ccc(-n2c(=O)cnc3cnc(N(C)C)nc32)cc1`?
AmpC nodet inh: 16%; Anthrax LT inh: inconclusive; AmpC inh det: -1%; Prx2 Sm inh: >57

What do the screens show for `CC(C)(C)OC(=O)[C@H]([C@@H]1N[C@@H](C(=O)O)C(C)(C)S1)N1C(=O)c2ccccc2C1=O`?
AmpC nodet inh: 2%[5.75 µM]; Anthrax LT inh: inconclusive; AmpC inh det: -4%[5.75 µM]; Prx2 Sm inh: >57

Results for CCCCC[C@H](O)/C=C\[C@H]1[C@H](C/C=C\CCCC(=O)O)[C@@H](O)C[C@H]1O (tested in a mixture with another compound) ?
AmpC nodet inh: 12%[12.8 µM]; Anthrax LT inh: 2%[3.58 µM]; AmpC inh det: -2%[12.8 µM]; Prx2 Sm inh: >57

What do the screens show for `CC(C)=CCC/C(C)=C/CO/N=C1/C[C@@H](O)[C@@H](O)[C@@H]2[C@@H]3C(=O)N(C[C@@H]4CCCO4)C(=O)[C@H]3CC[C@H]12`?
Anthrax LT inh: 5%[8 µM]

Compound activity as filed in PubChem.
